These results are taken from PubChem BioAssay (NCATS).

Inconclusive results are not listed. A number with no mark means an inactive call. Active and inactive are the calls of the source. Calls come from the whole dose curve; as a rule, active = well fitted cell-killing curve with a large enough effect; inconclusive = small, poorly fitted or top-dose-only effect, or effect the other way; inactive = no such curve, though single readings can be large or run the other way.
Potency is the fitted concentration of half-maximal effect.

This assay in a line: Quantitative High-Throughput drug screen in 47 multiple myeloma cell lines against the NCATS MIPE library collection: SKMM1_PLB cell viability assay (AID 1919863). For viability: series mostly up to about 46 µM. Note: nearly all actives have a fitted effect of over 35% in size. To be noted: SKMM1 myeloma viability, CellTiter-Glo ATP, 48 h; viability: active compounds read low. The text has this: PI: Beverly A. Mock Ph.D.
Laboratory of Cancer Biology and Genetics,
Center for Cancer Research, National Cancer Institute,
National Institute of Health, Bethesda, Maryland
Drug resistance and disease progression are common in multiple myeloma (MM) patients, underscoring the need for new therapeutic combinations. […] We hypothesized that effective combinations would reduce MYC expression and enhance p16 activity. […] These preclinical data identify potentially useful drug combinations for evaluation in drug-resistant MM and reveal potential mechanisms of combined drug sensitivity.
Described herein is the primary MIPE qHTS used to cherrypick compounds. Validated compounds were then further tested for potential synergistic activiy.
[1] Peat TJ, Gaikwad SM, Dubois W, Gyabaah-Kessie N, Zhang S, Gorjifard S, Phyo Z, Andres M, Hughitt VK, Simpson RM, Miller MA, Girvin AT, Taylor A, Williams D, D'Antonio N, Zhang Y, Rajagopalan A, Flietner E, Wilson K, Zhang X, Shinn P, Klumpp-Thomas C, McKnight C, Itkin Z, Chen L, Kazandijian D, Zhang J, Michalowski AM, Simmons JK, Keats J, Thomas CJ, Mock BA. Drug combinations identified by high-throughput screening promote cell cycle transition and upregulate Smad pathways in myeloma. Cancer Lett. 2023 Aug 1;568:216284. doi: 10.1016/j.canlet.2023.216284. Epub 2023 Jun 24. PMID: 37356470; PMCID: PMC10408729.
SEQUENCE No. (e.g., 1, 2, 3, etc.); […] (e.g., Cells, Incubation, Reagent, etc.); VALUE and DESCRIPTION.
1; Cells; 5 uL; white, solid bottom 1536-well Greiner assay plate.
2; Compounds; 23 nL; Kalypsis pin tool (Wako USA) equipped with a 1536-well pin head to transfer to the assay plates.
3; Incubation; 48 hours; 37C incubation.
4; Reagent;5uL; CellTiter Glo (Promega).
5; Detector; 425V; Luminescence; Viewlux PerkinElmer.
NOTES (numbers refer to Sequence numbers above)
1. The cell-based screening methods employed in this study were like those previously published. Briefly, the corresponding myeloma cell lines were screened in 1,536-well plates with 500 cells, 5-uL per well for inhibition of cell viability (assessed by measuring ATP levels with CellTiterGlo).
2. NCATS MIPE 4.0 library of approved and investigational drugs were added using the Kalypsis pin tool. Wells treated with DMSO only for 100% viability and media only for 0% viability were used as controls.
3. The assay plates were covered and incubated for 48 hours in a 37C, 5% CO2 incubator with controlled humidity.
4. After 48 hours, CellTilter-GloTM luminescent substrate mix (Promega) reagent was added to the assay plate and plates we incubated for 5 min at room temperature.
5. Signal was measured as median relative luminescence units on a ViewLux (PerkinElmer) multiplate reader.
[1] Heske CM, Davis MI, Baumgart JT, Wilson K, Gormally MV, Chen L, Zhang X, Ceribelli M, Duveau DY, Guha R, Ferrer M, Arnaldez FI, Ji J, Tran HL, Zhang Y, Mendoza A, Helman LJ, Thomas CJ. Matrix Screen Identifies Synergistic Combination of PARP Inhibitors and Nicotinamide Phosphoribosyltransferase (NAMPT) Inhibitors in Ewing Sarcoma. Clin Cancer Res. 2017 Dec 1;23(23):7301-7311. doi: 10.1158/1078-0432.CCR-17-1121. Epub 2017 Sep 12. PMID: 28899971; PMCID: PMC6636827.
`CCOc1cc2ncc(C#N)c(Nc3ccc(F)c(Cl)c3)c2cc1NC(=O)C=CCN(C)C`: the Potency was 16.6 µM (active). Still for that read-out and setting: the figure for `CCCCc1nc2cc(C=CC(=O)NO)ccc2n1CCN(CC)CC` is 0.59 µM (active); for `Cc1cn2c(-c3cn[nH]c3)cnc2c(Nc2ccc(C(=O)N3CCNCC3)cc2F)n1` it is 18.7 µM (active); for `Cc1cn(-c2cc(NC(=O)c3ccc(C)c(Nc4nccc(-c5cccnc5)n4)c3)cc(C(F)(F)F)c2)cn1` it is 26.4 µM (active). In the case of `C[C@H]1C[C@@H]2[C@@H]([C@@H](O)C[C@@]3(C)[C@H]2CC[C@]3(O)C(=O)CO)[C@@]2(C)C=CC(=O)C=C12`, the viability was 112%.

As for `O=C(c1ccc(Nc2nccc(-c3cc4ccccc4s3)n2)cc1)N1CCC(N2CCCC2)CC1`, the Potency was 23.5 µM (active). On the same count and under the same terms, the figure for `COc1ccc(OC)c(-c2nnc3ccc(-c4ccc(OC)c(O[C@@H]5CCOC5)c4)nn23)c1` is 18.7 µM (active). As to `CCCCOc1c(C(=O)c2c(F)cc(C)cc2F)cnc2n[nH]cc12`, the Potency is 5.26 µM (active).

For `CC(C)(O)c1cc2nc(-c3cnc(N)nc3)nc(N3CCOCC3)c2s1`, the Potency was 0.235 µM (active). With `CCC(=C(c1ccccc1)c1ccc(OCCN(C)C)cc1)c1ccccc1`, the Potency is 20.9 µM (active). Regarding `Nc1nccc(Oc2ccc(NC(=O)c3c[nH]cc(-c4ccc(F)cc4)c3=O)cc2F)c1Cl`, the Potency is 23.5 µM (active). Still for that read-out and setting: the figure for `CCN(CC)CCNC(=O)c1ccc2nc(-c3ccccc3)c(-c3ccc(CN4CCC(n5c(=O)[nH]c6ccccc65)CC4)cc3)nc2c1` is 20.9 µM (active); for `CC(=O)OCC(=O)[C@@]1(O)[C@H](C)C[C@H]2[C@@H]3C=C(C)C4=Cc5c(cnn5-c5ccccc5)C[C@]4(C)[C@@H]3[C@@H](O)C[C@@]21C` it is 18.7 µM (active). In the case of `Cn1c(CNc2ccc(C(=N)N)cc2)nc2cc(C(=O)N(CCC(=O)O)c3ccccn3)ccc21`, the viability was 127%. Consider `CNc1nccc(-c2cccnc2Oc2cc(C(=O)Nc3cccc(C(F)(F)F)c3)ccc2C)n1`, for which the Potency was 18.7 µM (active). In the case of `O=C(C=Cc1cccc(S(=O)(=O)Nc2ccccc2)c1)NO`, the Potency was 4.29 µM (active).

Regarding `CC(C)c1nn(-c2c(Cl)cccc2Cl)c2nc(Cc3ccc(OCCO)cc3)[nH]c(=O)c12`, the Potency is 0.332 µM (active). Still for that read-out and setting: the figure for `Fc1cc(-c2cccc3ncc(-c4cnn(C5CCNCC5)c4)nc23)cc(F)c1CN1CCOCC1` is 23.5 µM (active); for `C=CCn1c(=O)c2cnc(Nc3ccc(N4CCN(C)CC4)cc3)nc2n1-c1cccc(C(C)(C)O)n1` it is 0.469 µM (active); for `Cc1nc(Nc2n[nH]c3c2CN(C(=O)N[C@H](CN(C)C)c2ccccc2)C3(C)C)c2sccc2n1` it is 0.743 µM (active). Regarding `Nc1ccc(C(=O)c2cc3c(ccc4ccccc43)[nH]2)cc1`, the Potency is 2.96 µM (active).

As to `COc1cc(C(=O)N2CCC(N3CCN(C)CC3)CC2)ccc1Nc1ncc2c(n1)N(C)c1ccccc1C(=O)N2C`, the Potency is 5.9 µM (active). As for `Cc1cc(Nc2cc(N3CCN(C)CC3)nc(Sc3ccc(NC(=O)C4CC4)cc3)n2)n[nH]1`, the Potency was 16.6 µM (active). Still for that read-out and setting: the figure for `Cn1c2ccccc2c2c3c(c4c5ccccc5n(CCC#N)c4c21)CNC3=O` is 8.33 µM (active). On the same count and under the same terms, the result for `CN1CC[C@@H](c2c(O)cc(O)c3c(=O)cc(-c4ccccc4Cl)oc23)[C@@H](O)C1` reads 0.187 µM (active). On the same count and under the same terms, the figure for `CN(c1ncccc1CNc1nc(Nc2ccc3c(c2)CC(=O)N3)ncc1C(F)(F)F)S(C)(=O)=O` is 14.8 µM (active).

Take `OCc1ccc(-c2ccc(-c3ccc(CO)s3)o2)s1`: the Potency is 20.9 µM (active). Same read-out and setting: the figure for `CCn1cc(-c2ccnc3[nH]c(-c4cccc(CN(C)C)c4)cc23)c(-c2ccc(NC(=O)N(C)C)cc2)n1` is 18.7 µM (active); for `NCC(=O)Nc1ccc(-n2nc(C(F)(F)F)cc2-c2ccc3c(ccc4ccccc43)c2)cc1` it is 37.2 µM (active). Regarding `COc1cc(C(=O)NS(=O)(=O)c2ccccc2C)ccc1Cc1cn(C)c2ccc(NC(=O)OC3CCCC3)cc12`, the Potency is 18.7 µM (active). Still for that read-out and setting: the result for `COc1cc2c(Oc3ccc(-c4cnc(Nc5ccc(F)cc5)n(C)c4=O)cc3F)ccnc2cc1OCCCN1CCOCC1` reads 29.6 µM (active); that for `CCN1CCN(CC(=O)Nc2ccc(-c3cccc4c(=O)cc(N5CCOCC5)oc34)c3sc4ccccc4c23)CC1`, 7.43 µM (active). On the same count and under the same terms, the result for `c1ccc2c(CCNc3ccc(Nc4ccncc4)cc3)c[nH]c2c1` reads 29.6 µM (active).

Take `COc1ccc2c(c1)CC[C@@H](CN(C)CC(=O)O)[C@H]2c1ccccc1`: the Potency is 1.05 µM (active). For the molecule `C[C@]12CC[C@H](O)CC1=CCC1C2CC[C@]2(C)C(n3cnc4ccccc43)=CCC12` (stereo not given in full), the viability is 80.8%.

On to `Cc1ccc(C(=O)Nc2ccc(CN3CCN(C)CC3)c(C(F)(F)F)c2)cc1C#Cc1cnc2cccnn12`, for which the Potency was 5.9 µM (active). Same read-out and setting: the result for `CCn1nnc2c(N3CCOCC3)nc(-c3ccc(NC(=O)Nc4ccc(C(=O)N5CCN(C)CC5)cc4)cc3)nc21` reads 0.059 µM (active); that for `Nc1ccccc1NC(=O)c1ccc(CNc2nccc(-c3cccnc3)n2)cc1`, 1.66 µM (active). As to `COc1ccc(CC2SC(=O)NC2=O)cc1C(=O)NCc1ccc(C(F)(F)F)cc1` (stereo not given), the viability was 115%.

As to `CC1(C)OC2=C(C(=O)c3ccccc3C2=O)[C@H](NCc2ccccc2)[C@H]1O`, the Potency was 7.43 µM (active).

For orientation: viability means a read-out of living cells in per cent, often relative to untreated cells.
